# Measured values published in PubChem BioAssay AID602481 (Broad Institute, 2012).
# The whole screen tested about 360,000 compounds, of which about 340 (0.094%) were called active. Rule as the data show it: active = inhibition above about 40%; inconclusive = no clear call, values can overlap the other calls; inactive = below that. Only a selection was taken, and actives are over-represented in it overall.
# System: 7,8-diaminopelargonic acid synthase BioA (Mycobacterium tuberculosis)
# Experiment: M. tuberculosis BioA enzyme inhibitors, primary screen, biochemical, plate reader, single point, HTS (AID 602481)
# Conditions: purified M. tuberculosis BioA enzyme, at 9.99 µM, hits give high values
row,Compound,inhibition
1,Cc1noc(C)c1S(=O)(=O)N(C)C[C@@H]1Oc2c(NS(=O)(=O)c3cn(C)cn3)cccc2C(=O)N([C@@H](C)CO)C[C@H]1C,-0.608% (inactive)
2,CN(C)CC(=O)Nc1ccc2c(c1)[C@@H]1C[C@H](CC(=O)NCC3CC3)O[C@@H](CO)[C@@H]1O2,-1.45% (inactive)
3,CC(C)NC(=O)N(C)C[C@@H]1Oc2ccc(NC(=O)CCCCCC(=O)Nc3ccccc3N)cc2C(=O)N([C@@H](C)CO)C[C@H]1C,-2.93% (inactive)
4,O=C(CN1CCOCC1)N1CCCCN2[C@H](CO)[C@H](c3ccc(Br)cc3)[C@H]2C1,4.49% (inactive)
5,C=CCn1c(SCC(=O)NCCCO)nc2sc3c(c2c1=O)CCC3,2.06% (inactive)
6,Cc1ccc(S(=O)(=O)N(C)C[C@@H]2Oc3c(NC(=O)C4CC4)cccc3C(=O)N([C@H](C)CO)C[C@@H]2C)cc1,-0.903% (inactive)
7,CC1CC(C)CN(C(=O)CSc2nnc(CSc3ncccn3)n2C)C1 (stereo not drawn),0.828% (inactive)
8,CCCNC(=O)N1C[C@H](C)[C@H](OC)CN(C)C(=O)c2cc(NC(=O)CC)ccc2OC[C@H]1C,0.679% (inactive)
9,CC(C)CC#Cc1ccc2c(c1)O[C@H](CN(C)Cc1ccccc1F)[C@@H](C)CN([C@@H](C)CO)S2(=O)=O,0.76% (inactive)
10,COc1ccc(NC(=O)Nc2cccc3c2O[C@H](CN(C)S(=O)(=O)c2cn(C)cn2)[C@H](C)CN([C@@H](C)CO)C3=O)cc1,1.78% (inactive)
11,CN(C)c1ccc2c(c1)[C@H]1C[C@H](CC(=O)NCc3ccc(Cl)cc3)O[C@H](CO)[C@H]1O2,0.352% (inactive)
12,C[C@H](CO)N1C[C@H](C)[C@@H](CN(C)C(=O)Nc2ccc3c(c2)OCO3)Oc2ccc(NS(=O)(=O)c3ccc(Cl)cc3)cc2C1=O,0.544% (inactive)
13,CO[C@@H](CN(C)C(=O)c1ccc2c(c1)OCO2)[C@@H](C)CN([C@H](C)CO)S(=O)(=O)c1ccccc1,3.78% (inactive)
14,CN1C(=O)c2cc(NC(=O)c3ccc(F)c(F)c3)ccc2OC[C@H]2O[C@@H](CC(=O)N3CCCCC3)CC[C@H]21,4.19% (inactive)
15,C=CCn1c(SCc2c(C(=O)OC)sc(N)c2C(=O)OC)nnc1-c1ccc(Cl)cc1,51.8% (active)
16,CN1CCC(=NNC(=O)c2ccc(N(Cc3ccc(Cl)cc3)S(C)(=O)=O)cc2)CC1,-0.516% (inactive)
17,CN(C)CC(=O)N1[C@H](C(=O)NC2CCC2)[C@@H](CO)[C@@H]2Cn3c(ccc(-c4ccc(F)cc4)c3=O)[C@@H]21,-3.07% (inactive)
18,Cc1ccccc1S(=O)(=O)N1[C@H](C#N)[C@H](c2ccccc2)[C@@H]1CO,-0.99% (inactive)
19,CNC(=O)C[C@H]1CC[C@H]2[C@@H](COc3ccc(NS(=O)(=O)c4ccc(F)cc4)cc3C(=O)N2C)O1,6.78% (inactive)
20,C[C@@H](NC(=O)C[C@H]1C=C[C@H](NC(=O)C2CCOCC2)[C@H](CO)O1)c1ccccc1,1.84% (inactive)
21,Cc1nc2nc(SCC(=O)NCc3ccco3)nn2c(C)c1Cc1ccccc1,45.5% (active)
22,COc1cc(-c2n[nH]c(=S)n2Cc2ccccc2)cc(OC)c1OC,69.8% (active)
23,Cc1c2cnn(CC(=O)NCc3ccccn3)c(=O)c2c(C)n1Cc1ccc(Cl)cc1,86.8% (active)

row,Compound,inhibition
1,O=C(NCC1CC1)[C@@H]1[C@@H](CO)[C@@H]2Cn3c(ccc(-c4ccccc4)c3=O)[C@H]1N2Cc1nccs1,0.617% (inactive)
2,CC(=O)c1ccc(N2CCN(CC(O)c3ccccc3)CC2)cc1 (stereo not drawn),20.2% (inactive)
3,CC(C)NC(=O)N1[C@@H]2CN(C(=O)C3CCCCC3)c3ccccc3[C@@H]2[C@@H]1CO,-4.4% (inactive)
4,CCCN(C)C[C@@H]1OCc2cnnn2CCCC(=O)N([C@H](C)CO)C[C@@H]1C,-0.996% (inactive)
5,CC(=O)c1ccc(N2Cc3ccccc3C2)cc1,10.6% (inactive)
6,C[C@@H]1CN([C@H](C)CO)C(=O)c2cc(-c3ccccc3)cnc2O[C@H]1CN(C)C(=O)Nc1ccccc1,4.24% (inactive)
7,C[C@H](CO)N1C[C@H](C)[C@H](CN(C)C(=O)Nc2ccc(F)cc2)OCCCC[C@H](C)Oc2ccc(NC(=O)CCC(F)(F)F)cc2C1=O,-0.385% (inactive)
8,C[C@H](CO)N1C[C@H](C)[C@@H](CN(C)Cc2ccccc2)Oc2ccc(NC(=O)CCCN(C)C)cc2C1=O,-2.64% (inactive)
9,COCC(=O)N1[C@H](CO)[C@@H](c2ccccc2)[C@H]1CN(C)C(=O)c1ccncc1,-4.1% (inactive)
10,CCCOc1ccc2c3c(c(=O)oc2c1OCCC)CCC3,49.3% (active)
11,CCNC(=O)Nc1ccc2c(c1)C(=O)N(C)[C@@H]1CC[C@@H](CC(=O)NCCOC)O[C@@H]1CO2,0.346% (inactive)
12,CN(C)C(=O)c1cccc(-c2ccc3c(c2)[C@H]2[C@H](CCN2C(=O)c2cccnc2)[C@H](CO)N3)c1,19.8% (inactive)
13,Cc1ccccc1S(=O)(=O)N1[C@H](CO)[C@@H](c2ccc(-c3ccccc3)cc2)[C@@H]1C#N,-1.28% (inactive)
14,COc1ccc(NC(=O)N(C)C[C@H]2OCCCC[C@H](C)Oc3ccc(NC(=O)c4ccncc4)cc3C(=O)N([C@H](C)CO)C[C@@H]2C)cc1,-0.437% (inactive)
15,O=C(c1cccnc1)N1CC[C@@H]2[C@@H](CO)Nc3ccc(-c4ccccc4)cc3[C@@H]21,18.1% (inactive)
16,COc1c(C=O)c(CCN(C)C(=O)c2ccc(F)cc2)cc2c1OCO2,48.4% (active)
17,CN1c2ccc(C3=CCCCC3)cc2[C@@H]2[C@@H](CCN2S(=O)(=O)c2ccccc2F)[C@H]1CO,-2.02% (inactive)
18,C[C@H](CO)N1C[C@H](C)[C@H](CN(C)CC2CCCC2)Oc2ncc(-c3ccc(F)cc3)cc2C1=O,-5.25% (inactive)
19,C[C@@H]1CN([C@@H](C)CO)C(=O)c2cccc(NC(=O)c3ccc(-c4nccs4)cc3)c2O[C@@H]1CN(C)S(=O)(=O)c1ccccc1,-1.38% (inactive)
20,C[C@]12CCC(=O)C=C1C=CC1C2CC[C@@]2(C)C1CC[C@@]21CCC(=O)O1 (stereo partly drawn),19.6% (inactive)
21,CCCNC(=O)C[C@@H]1CC[C@H]2[C@H](COc3ccc(NS(=O)(=O)c4ccccc4C)cc3C(=O)N2C)O1,1.74% (inactive)
22,Cc1ccc(S(=O)(=O)N(C)C[C@@H]2Oc3ccc(NS(=O)(=O)c4ccc(F)cc4)cc3CC(=O)N([C@@H](C)CO)C[C@H]2C)cc1,2.21% (inactive)
23,CO[C@@H]1CN(C)C(=O)c2ccc(NS(=O)(=O)c3ccc(C)cc3)cc2OC[C@@H](C)N(Cc2nccs2)C[C@H]1C,-0.694% (inactive)

row,Compound,inhibition
1,Cc1ccc(Cn2c(C)c3cnn(CC(=O)NCCN4CCOCC4)c(=O)c3c2C)cc1,11.4% (inactive)
2,COCc1cn(CC[C@H]2CC[C@@H](NC(=O)Nc3ccc(OC)cc3)[C@@H](CO)O2)nn1,4.23% (inactive)
3,O=c1oc2c(CN3CCCCC3)c(O)ccc2c2c1CCCCC2,16.6% (inactive)
4,O=C(C[C@@H]1CC[C@@H]2[C@H](COC[C@@H](O)CN2S(=O)(=O)c2cccc(Cl)c2)O1)N1CCOCC1,0.133% (inactive)
5,CC1(C)CC(=O)C=C(c2ccc(Cl)c(C(F)(F)F)c2)C1,-0.352% (inactive)
6,O=C(Nc1cccc(Cl)c1)N1C[C@@H]2[C@H](c3ccccc31)[C@H](CO)N2Cc1ccncc1,-5.5% (inactive)
7,CO[C@H]1CN(C)C(=O)c2ccc(NS(=O)(=O)c3cn(C)cn3)cc2OC[C@H](C)N(C)C[C@H]1C,-1.67% (inactive)
8,CO[C@H]1CN(C)C(=O)c2ccc(NC(=O)c3cccc(Oc4ccccc4)c3)cc2OC[C@@H](C)NC[C@H]1C,2.28% (inactive)
9,CC(=O)CSc1nnc(CSc2ncccn2)n1C1CCCCC1,43.5% (active)
10,Cc1cc(C(=O)Nc2cccc3c2O[C@@H](CN(C)Cc2ccc4c(c2)OCO4)[C@@H](C)CN([C@@H](C)CO)C3=O)n(C)n1,-2.65% (inactive)
11,Cc1ccc(S(=O)(=O)N[C@H]2C=C[C@@H](CC(=O)NCCc3ccncc3)O[C@@H]2CO)cc1,2.21% (inactive)
12,S=C1NC(c2ccccc2)=NCN1c1ccc(Br)cc1,0.0265% (inactive)
13,C[C@H](CO)N1C[C@H](C)[C@H](CN(C)S(=O)(=O)c2ccc(C#N)cc2)Oc2ncc(-c3cccc(F)c3)cc2C1=O,4.36% (inactive)
14,CS(=O)(=O)N1[C@H](C(=O)NCc2ccncc2)[C@@H](CO)[C@@H]2Cn3c(ccc(C4=CCCCC4)c3=O)[C@@H]21,49% (active)
15,CC(C)NC(=O)N(C)C[C@H]1Oc2c(NS(=O)(=O)c3ccc(Cl)cc3)cccc2C(=O)N([C@@H](C)CO)C[C@H]1C,-1.39% (inactive)
16,C[C@@H]1CCCCO[C@@H](CN(C)C(=O)Nc2ccc3c(c2)OCO3)[C@H](C)CN([C@H](C)CO)C(=O)c2cc(NC(=O)CCCN(C)C)ccc2O1,1.19% (inactive)
17,CCn1c(SCc2cccc(C(=O)O)c2)nnc1-c1ccc(Cl)cc1,1.6% (inactive)
18,O=C(NCCN1CCCC1)[C@@H]1N[C@@H]2c3ccc(-c4ccccc4)c(=O)n3C[C@@H]2[C@H]1CO,-0.384% (inactive)
19,CC(=O)N1[C@H](CO)[C@H]2c3ccccc3N(C(=O)c3ccc(F)cc3)C[C@H]21,-3.14% (inactive)
20,CCc1c(C)nc(N2CCN(Cc3ccccc3)CC2)[nH]c1=O,-0.075% (inactive)
21,C[C@H]1CCCCO[C@H](CN(C)C(=O)CCC(F)(F)F)[C@@H](C)CN([C@@H](C)CO)C(=O)c2cc(NC(=O)Cc3ccccc3)ccc2O1,1.33% (inactive)
22,C[C@@H]1CN([C@@H](C)CO)C(=O)c2cc(NS(=O)(=O)c3cn(C)cn3)ccc2O[C@@H](C)CCCCO[C@H]1CN(C)S(=O)(=O)c1cccs1,0.052% (inactive)
